Reference: PubChem BioAssay (Tox21)
Records with an inconclusive call do not appear. The source made the active and inactive calls. Unless noted, calls come from the whole dose curve.

What was measured:
[1] = Nuclear factor erythroid 2-related factor 2/antioxidant responsive element (Nrf2/ARE) small molecule agonists: qHTS cell viability counter screen in human keratinocytes (AID 1919968; active = well fitted cell-killing curve with a large enough effect in the repeat runs; note: nearly all actives have a fitted effect of over 55% in size)
How it was run: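 HaCaT ARE reporter line, 1,500 cells/well; 5 h settle, 37 C/5% CO2; cpd in DMSO pinned; 23 h exposure; CellTiter-Fluor, 1 h; fluorescence.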

[2] = Nuclear factor erythroid 2-related factor 2/antioxidant responsive element (Nrf2/ARE) small molecule agonists: luciferase reporter gene qHTS assay in human keratinocytes (AID 1919969); note: nearly all actives have a fitted effect of over 35% in size
[3] = biological target: Gonadotropin-releasing hormone receptor (Homo sapiens) (UniProt P30968); assay: Human gonadotropin-releasing hormone receptor (GnRHR) small molecule agonists, calcium flux assay in GnRHR-HEK293 cells (AID 1920063); note: nearly all actives have a fitted effect of over 35% in size
Sequence of Gonadotropin-releasing hormone receptor (Homo sapiens) (P30968 whole entry, looked up): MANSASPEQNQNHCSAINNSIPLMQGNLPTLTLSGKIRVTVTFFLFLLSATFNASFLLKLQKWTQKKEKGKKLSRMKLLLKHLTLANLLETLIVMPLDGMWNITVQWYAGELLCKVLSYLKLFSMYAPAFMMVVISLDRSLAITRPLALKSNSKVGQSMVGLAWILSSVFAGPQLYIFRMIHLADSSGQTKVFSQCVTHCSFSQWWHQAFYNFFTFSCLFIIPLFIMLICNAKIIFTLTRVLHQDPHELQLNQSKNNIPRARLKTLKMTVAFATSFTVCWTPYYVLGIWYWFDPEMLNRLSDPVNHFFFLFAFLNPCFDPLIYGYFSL
How it was run: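 GnRHR-HEK293, 1500 cells/well, 18 h 37 C/5% CO2; Ca dye 1 h 37 C; cpd pinned (DMSO), agonist mode; kinetic FL 480/540, 3 min, 1 s reads; 15 conc, n=3.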

[4] = p53 small molecule agonists, cell-based qHTS assay with human liver microsomes (AID 1963577);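 note: p53 response element beta-lactamase reporter cells with liver microsomes plus NADPH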
How it was run: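 Reporter activation was measured by LiveBLAzer fluorescence intensity in p53RE-bla cells, which had been exposed to compounds for 16 h at 37 C alongside 0.5 mg/mL human liver microsomes and 0.5 mg/mL NADPH (final concentrations).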

[5] = p53 small molecule agonists, cell-based qHTS assay with human liver microsomes: qHTS cell viability counter screen (AID 1963579); note: nearly all actives have a fitted effect of over 45% in size
How it was run: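 HLM-supplemented (0.5 mg/mL final) and NADPH-supplemented (0.5 mg/mL final) p53RE-bla cultures, 4,000 cells per well, were dosed with compounds in DMSO for 16 h at 37 C; luminescent ATP detection (CellTiter-Glo, 30 min, room temperature) quantified surviving cells.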

[6] = p53 small molecule agonists, cell-based qHTS assay with rat liver microsomes: qHTS cell viability counter screen (AID 1963580); note: nearly all actives have a fitted effect of over 45% in size
How it was run: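 p53RE-bla HCT-116 cells were exposed 16 h at 37 C to compounds with rat liver microsomes (0.5 mg/mL) and NADPH (0.5 mg/mL). Viability was measured in the same wells as ATP content by CellTiter-Glo luminescence.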

[7] = p53 small molecule agonists, cell-based qHTS assay: qHTS cell viability counter screen (AID 1963581); note: nearly all actives have a fitted effect of over 45% in size
How it was run: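 HCT-116 p53RE-bla cells, 4,000/well, plated 5 h before compound pin transfer; 16 h at 37 C; bla substrate 2 h RT; then CellTiter-Glo, 30 min RT, luminescence.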

[8] = p53 small molecule agonists, cell-based qHTS assay (AID 1963582; active = well fitted activation curve with a large enough effect in the signal ratio in the repeat runs, not every such curve was filed as active; the % refers to the signal ratio)
How it was run: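 Reporter line: p53RE-bla. Pre-incubation 5 h, 37 C, 5% CO2; compound (DMSO, pin tool) 16 h, 37 C; B/G FRET substrate 2 h RT; fluorescence intensity read.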

[9] = biological target: 5-hydroxytryptamine receptor 2A (Homo sapiens) (UniProt P28223); assay: 5-hydroxytryptamine receptor 2A (HTR2A) small molecule antagonists, cell-based qHTS assay (AID 1963586); note: nearly all actives have a fitted effect of over 45% in size
Sequence of 5-hydroxytryptamine receptor 2A (Homo sapiens) (P28223 whole entry, looked up): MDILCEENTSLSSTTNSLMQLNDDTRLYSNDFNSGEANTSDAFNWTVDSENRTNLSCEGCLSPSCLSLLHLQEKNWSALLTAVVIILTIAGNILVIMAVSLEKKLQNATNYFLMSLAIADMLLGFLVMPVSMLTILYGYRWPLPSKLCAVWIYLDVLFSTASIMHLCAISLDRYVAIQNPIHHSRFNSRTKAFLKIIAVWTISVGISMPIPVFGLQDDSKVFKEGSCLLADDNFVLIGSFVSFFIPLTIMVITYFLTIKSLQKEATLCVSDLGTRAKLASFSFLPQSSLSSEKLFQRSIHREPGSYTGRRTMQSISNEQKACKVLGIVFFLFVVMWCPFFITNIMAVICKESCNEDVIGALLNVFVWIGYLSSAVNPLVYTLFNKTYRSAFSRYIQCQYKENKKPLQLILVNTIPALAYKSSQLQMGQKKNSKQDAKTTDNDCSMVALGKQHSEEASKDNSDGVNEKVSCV
How it was run: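 Antagonist-mode intracellular calcium assay: DOI (4 nM) added after 5 min compound pre-incubation at room temperature to dye-loaded HTR2A-CHO cells. Fluorescence followed for 3 min, sampled every second.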

[10] = biological target: 5-hydroxytryptamine receptor 2A (Homo sapiens) (UniProt P28223); assay: 5-hydroxytryptamine receptor 2A (HTR2A) small molecule agonists, cell-based qHTS assay (AID 1963587); note: nearly all actives have a fitted effect of over 30% in size
How it was run: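 CHO cells stably expressing human HTR2A, plated 18 h, loaded with calcium dye 1 h at 37 C. Agonist mode: compounds added and intracellular calcium fluorescence recorded kinetically for 2 min at 1 sec intervals.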

[11] = biological target: Muscarinic acetylcholine receptor M1 (Homo sapiens) (UniProt P11229); assay: Cholinergic receptor muscarinic 1 (CHRM1) small molecule antagonists, cell-based qHTS assay (AID 1963588); note: nearly all actives have a fitted effect of over 40% in size
Sequence of Muscarinic acetylcholine receptor M1 (Homo sapiens) (P11229 whole entry, looked up): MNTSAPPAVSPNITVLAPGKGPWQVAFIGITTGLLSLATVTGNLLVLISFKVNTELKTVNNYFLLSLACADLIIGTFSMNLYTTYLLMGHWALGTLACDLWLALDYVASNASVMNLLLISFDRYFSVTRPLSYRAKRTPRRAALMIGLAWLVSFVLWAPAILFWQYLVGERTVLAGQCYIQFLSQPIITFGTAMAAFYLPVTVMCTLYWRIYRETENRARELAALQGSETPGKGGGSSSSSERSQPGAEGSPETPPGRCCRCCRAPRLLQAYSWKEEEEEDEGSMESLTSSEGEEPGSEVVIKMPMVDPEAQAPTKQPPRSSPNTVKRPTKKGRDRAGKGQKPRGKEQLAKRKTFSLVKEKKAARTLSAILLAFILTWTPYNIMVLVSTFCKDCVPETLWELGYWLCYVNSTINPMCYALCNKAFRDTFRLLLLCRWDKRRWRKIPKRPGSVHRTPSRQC
How it was run: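 CHRM1-CHO calcium-flux assay, antagonist mode. Cells were seeded 18 h, dye-loaded 1 h at 37 C and given compound for 5 min at RT, then acetylcholine was added at 50nM. FDSS fluorescence was read 3 min; 15 concentrations, three runs.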

[12] = biological target: Muscarinic acetylcholine receptor M1 (Homo sapiens) (UniProt P11229); assay: Cholinergic receptor muscarinic 1 (CHRM1) small molecule agonists, cell-based qHTS assay (AID 1963589); note: nearly all actives have a fitted effect of over 35% in size
How it was run: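 Human M1 in stable CHO line; 18 h plating, 1 h dye load 37 C; cpd added (agonist mode); Ca2+ fluorescence kinetic read, 1 s intervals; 15 conc, 3 runs.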

[13] = cAMP Responsive Elements (CRE) small molecule agonists, cell-based qHTS assay (AID 1963590)
How it was run: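 HEK 293T CRE-bla, 2,000 cells/well, 18 h preincubation 37 C/5% CO2; cpds (DMSO) pinned, 3 h; LiveBLAzer B/G FRET substrate, 2 h RT.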

[14] = cAMP Responsive Elements (CRE) small molecule antagonists, cell-based qHTS assay (AID 1963591; active = well fitted inhibition curve with a large enough effect in the signal ratio in the repeat runs, not every such curve was filed as active; the % refers to the signal ratio)
How it was run: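 Beta-lactamase reporter read by FRET substrate (LiveBLAzer B/G) after 2 h at room temperature. CRE-bla HEK293T cells had received compound plus 0.25 uM (final) NKH477 for 3 h at 37 °C.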

[15] = biological target: Beta-2 adrenergic receptor (Homo sapiens) (UniProt P07550); assay: Adrenergic beta2 receptor (ADRB2) small molecule antagonists, cell-based qHTS assay (AID 1963592); note: series mostly up to about 92 µM; nearly all actives have a fitted effect of over 50% in size
Sequence of Beta-2 adrenergic receptor (Homo sapiens) (P07550 whole entry, looked up): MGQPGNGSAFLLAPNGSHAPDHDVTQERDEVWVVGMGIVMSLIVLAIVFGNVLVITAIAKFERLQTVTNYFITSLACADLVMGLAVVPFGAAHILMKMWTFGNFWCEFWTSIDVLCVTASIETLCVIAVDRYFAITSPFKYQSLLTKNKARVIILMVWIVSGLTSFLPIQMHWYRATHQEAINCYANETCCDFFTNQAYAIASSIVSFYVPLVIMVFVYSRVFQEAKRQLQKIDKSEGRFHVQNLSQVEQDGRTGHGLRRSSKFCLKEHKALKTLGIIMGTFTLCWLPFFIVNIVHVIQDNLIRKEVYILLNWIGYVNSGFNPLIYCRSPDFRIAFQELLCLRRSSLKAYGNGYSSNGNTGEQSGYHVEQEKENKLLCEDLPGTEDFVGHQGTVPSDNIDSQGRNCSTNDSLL
How it was run: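 Cells (CHO, stable ADRB2 overexpression) incubated 18-20hr at 37C; compounds added from DMSO; agonist mix (1nM isoproterenol, 100uM IBMX, 25uM Ro-20-1724) added; 0.5hr RT; d2-cAMP and anti-cAMP-cryptate added; 1hr RT; 665/615 nm read.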

[16] = biological target: D(2) dopamine receptor (Homo sapiens) (UniProt P14416); assay: Dopamine D2 receptor (DRD2) small molecule agonists, cell-based qHTS assay (AID 1963594); note: nearly all actives have a fitted effect of over 35% in size
Sequence of D(2) dopamine receptor (Homo sapiens) (P14416 whole entry, looked up): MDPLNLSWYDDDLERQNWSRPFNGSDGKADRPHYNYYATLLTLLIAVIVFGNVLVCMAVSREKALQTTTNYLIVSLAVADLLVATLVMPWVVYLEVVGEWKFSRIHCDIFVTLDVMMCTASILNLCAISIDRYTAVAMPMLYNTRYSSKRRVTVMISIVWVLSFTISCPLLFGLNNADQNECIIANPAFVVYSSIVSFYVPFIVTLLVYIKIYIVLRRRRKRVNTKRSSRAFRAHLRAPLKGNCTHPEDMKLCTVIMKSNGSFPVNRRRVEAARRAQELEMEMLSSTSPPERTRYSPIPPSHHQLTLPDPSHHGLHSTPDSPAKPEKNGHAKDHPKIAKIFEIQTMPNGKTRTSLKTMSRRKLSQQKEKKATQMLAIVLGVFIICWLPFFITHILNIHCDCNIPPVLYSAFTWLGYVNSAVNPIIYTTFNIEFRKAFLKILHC
How it was run: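 HEK293 cells stably expressing human DRD2, pre-treated with PDE inhibitor Ro20-1724 (0.1 mM final) and compound 10 min at room temperature, then stimulated with NKH477 (200nM […]) for 30 min. cAMP read by HTRF (665/620 nm).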

[17] = biological target: D(2) dopamine receptor (Homo sapiens) (UniProt P14416); assay: Dopamine D2 receptor (DRD2) small molecule antagonists, cell-based qHTS assay (AID 1963595; active = well fitted inhibition curve with a large enough effect in the signal ratio in the repeat runs, with a control signal flat; the % refers to the signal ratio)
How it was run: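 HEK293 cells stably expressing DRD2, preincubated with 0.1 mM Ro20-1724 and compounds 10 min, were stimulated with 200 nM NKH477 plus 12 nM quinpirole for 30 min at room temperature; cAMP measured by HTRF (665/620 nm).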

[18] = p53 small molecule agonists, cell-based qHTS assay with rat liver microsomes (AID 1963578)
How it was run: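 Compound in DMSO added to p53RE-bla cells 5 h post-plating; rat microsomes/NADPH 0.5 mg/mL final; 16 h, 37 C; LiveBLAzer 2 h RT.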

[19] = G protein-coupled receptor (GPCR) small molecule agonists, calcium flux assay: HEK293 wild type cell line counter screen (AID 1920065)
How it was run: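 Kinetic fluorescence at Ex/Em 480/540, recorded every second over 3 min, served as the read-out after compound addition. Each compound was tested at 15 concentrations in triplicate on cells pre-loaded with calcium dye for 1 h.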

[20] = biological target: Beta-2 adrenergic receptor (Homo sapiens) (UniProt P07550); assay: Adrenergic beta2 receptor (ADRB2) small molecule agonists, cell-based qHTS assay (AID 1963593);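 note: CHO cells stably overexpressing human ADRB2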
How it was run: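 CHO cells stably over-expressing ADRB2 were plated overnight at 37C, then dosed with compounds plus a stimulation mix containing 100uM IBMX and 25uM Ro-20-1724 for 0.5hr at room temperature. cAMP was measured by HTRF competition, 1hr.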

Measured: Potency

O=C1OCCO1
not listed: [18] | [19] | [20]
inactive: all other assays above

COC(=O)c1cc(S(N)(=O)=O)ccc1OC
not listed: [4] | [12] | [17] | [19] | [20]
inactive: all other assays above

CC(C)OCCO
inactive: all assays above

CC(C(=O)O)c1cccc(C(=O)c2ccccc2)c1 (stereo unspecified)
inactive: [1] | [2] | [3] | [8] | [20] | [16] | [17]

Cc1cn([C@H]2C[C@H](F)[C@@H](CO)O2)c(=O)[nH]c1=O
not listed: [16]
inactive: all other assays above

CCOC(=O)c1ccccc1C
inactive: all assays above

C[C@]12CCC(=O)C=C1CC[C@@H]1[C@@H]2[C@@H](O)C[C@@]2(C)[C@H]1CC[C@]2(O)C(=O)CO
inactive: [1] | [2] | [3] | [7] | [14] | [15] | [16] | [17]

Cc1cccnc1
not listed: [4] | [8] | [9] | [18] | [19]
inactive: all other assays above
